Yeast superoxide: reduction of superoxide in aged yeast, primary screen, HTS. 330,000 compounds, 0.18% hits. S. cerevisiae aged cells, superoxide DHE fluorescence; hits give low values. superoxide response (% of plate mean), % at 10 µM. AID 2690, 2010;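 active = superoxide response under a set limit, about three screen SD below normal, cut at about 65% in these data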;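 also: yeast aged for seven days with compound at 30 °C before DHE staining; 100% = average MFI of all compound-treated wells on the plate with controls excluded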
NALP1 yeast inh: NALP1 inflammasome inhibitors in reconstituted yeast, colorimetric, S. cerevisiae, triplicate retest; S. cerevisiae NALP1/ASC/caspase-1 growth, X-gal OD620, 72 h; inhibition, % at 10 µM; 280,000 compounds, 0.61% hits; AID 2071, 2009; in the data active = inhibition mostly above about 24%, no sharp cut-off; inactive = mostly below about 32%
UBC13 polyUb: UBC13 polyubiquitin chain formation inhibitors, primary screen, biochemical, TR-FRET, uHTS. Ubiquitin-conjugating enzyme E2 N (Homo sapiens), P61088. AID 485273, 2010. inhibition, % at 20 µM. 330,000 compounds, 0.47% hits; in the data active = inhibition above about 45%, passing the limit was not always enough
dFosB activator: activators of delta FosB homodimer, primary screen, biochemical, fluorescence polarization, TAMRA-CDK5 oligo, single point. Protein FosB (Mus musculus), P13346. purified delta FosB; percent of positive-control signal above neutral wells. activation, % at 25 µM. 340,000 compounds, 0.99% hits. AID 493131, 2011;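 active = mean activation above about 17%, with every replicate also reaching it, limit read from the data, passing the limit was not always enough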
Target sequence (P13346 whole entry, looked up): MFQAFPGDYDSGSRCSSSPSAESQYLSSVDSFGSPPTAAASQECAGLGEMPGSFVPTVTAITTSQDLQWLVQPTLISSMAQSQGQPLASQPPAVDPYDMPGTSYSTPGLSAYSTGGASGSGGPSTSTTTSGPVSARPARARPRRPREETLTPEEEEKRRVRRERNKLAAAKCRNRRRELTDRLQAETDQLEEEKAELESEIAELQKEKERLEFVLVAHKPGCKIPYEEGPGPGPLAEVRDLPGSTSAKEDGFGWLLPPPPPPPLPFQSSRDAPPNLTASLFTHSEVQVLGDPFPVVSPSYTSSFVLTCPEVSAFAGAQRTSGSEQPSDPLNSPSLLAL
NR3A LBD binder: binders of NR3A ligand-binding domain, primary screen, biophysical, differential scanning fluorimetry, uHTS. 340,000 compounds, 2.5% hits. NR3A LBD differential scanning fluorimetry, Tm shift; 0% = protein alone, 100% = glycine-bound protein. AID 1259313, 2017. Tm shift relative to glycine control, % at 25 µM;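 active = melting temperature shift of at least 10% of the positive control shift, at one fixed dose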
Casp3 UBC13 ctr: CASP3 inhibitor validation, counterassay for project on UBE2N polyubiquitination blockers, biochemical, one dose. shares compounds with UBC13 polyUb. Recombinant caspase-3, Caspase-Glo 3/7 luminescence, 60 min. 1,400 compounds, 4% hits. inhibition, % at 20 µM. AID 488856, 2010;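 active = mean inhibition across replicates above about 26%, limit read from the data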;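 also: plate controls were DMSO with caspase-3 for no effect and DMSO wells lacking enzyme for full effect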
UBC13 conf: UBC13 polyubiquitination inhibitors, single-point retest, confirmation, biochemical, TR-FRET, single concentration; inhibition, % at 10 µM; 1,400 compounds, 68% hits; shares compounds with UBC13 polyUb; AID 488859, 2010; in the data active = inhibition above about 45%
* marks the source's active call; other numbers are inactive results; / = no result shown. Sampled rows, rich in hits. Any-hit rate of the full collection: about 4.3%.

SMILES	Yeast superoxide	NALP1 yeast inh	UBC13 polyUb	dFosB activator	NR3A LBD binder	Casp3 UBC13 ctr	UBC13 conf
CCN(CC)CC(=O)c1c(N)n(Cc2ccccc2)c(=O)n(C)c1=O	89	9	-6	2	1	/	/
COC(=O)c1c(NC(=O)c2nc3ccccc3s2)sc2c1CCN(C(C)=O)C2	115	-5	104*	-20	0	-2	94*
CCC(=O)NC(=S)NNC(=O)c1ccc(OC)cc1	97	-6	81*	-3	-2	-2	86*
CC(C)C[C@H]1CN([C@@H](CC(C)C)CN2CCC[C@@H]2CN2C(=O)C(=O)NC[C@@H]2Cc2ccccc2)C(=O)C(=O)N1CC1CCCCC1	/	/	/	-19	0	/	/
O=C(NCc1ccccc1Br)C1CCCO1 (configuration not stated)	105	-5	4	1	0	/	/
CCc1ccc(OCC(=O)NNC(=O)c2cnccn2)c(Br)c1	109	8	53*	-7	6	4	41
CCN(CC)CCN(Cc1cc2ccc(C)cc2[nH]c1=O)C(=O)Nc1ccc(Cl)cc1	110	-2	0	-10	1	/	/
COc1cc(C(CCN2CCCCC2)c2c(OC)cc(OC)c3c(-c4ccccc4)cc(=O)oc23)cc(OC)c1OC (configuration not stated)	/	15	48*	-12	-4	-2	29
COc1ccc2sc(N(CCCN(C)C)C(=O)c3ccc(S(=O)(=O)N(C)Cc4ccccc4)cc3)nc2c1	97	/	48*	-24	-4	-2	93*
CSC(C1CCCC1)n1nnc2ccccc21 (configuration not stated)	101	/	10	-1	-2	/	/
O=C(c1ccc(S(=O)(=O)N2CCCC2)cc1)N1CCC(CN2C(=O)c3cccc4cccc(c34)C2=O)CC1	118	-4	91*	-7	0	0	95*
O=C(CCl)Nc1cn(-c2ccccc2)nc1-c1ccccc1	105	16	2	0	0	/	/
COc1ccc(-c2nn(-c3ccccc3)cc2/C=N/N=C(N)N)cc1OC	113	19	51*	68*	-1	-5	67*
CN(C)CCCNC(=O)c1ccc(-c2nc(-c3ccc(Cl)cc3)cs2)cc1	98	8	54*	-29	-1	2	68*
CC[C@H]1CN2CCc3cc(OC)c(OC)cc3C2C[C@@H]1C[C@H]1NCCc2cc(OC)c(OC)cc21 (some centres not stated)	92	/	53*	4	-5	3	10
Cc1ccc2cc3c(nc2c1)N(c1ccccc1)CC3	82	-7	46*	-3	0	0	32
COc1cc(-c2nc3ccc(N4CCN(C)CC4)cc3[nH]2)cc(OC)c1OC	96	-10	45*	1	0	-1	37
CCC(=O)N1CCN(c2ccccc2NC(=S)NC(=O)c2ccco2)CC1	114	7	-10	-4	0	/	/
CCn1c(=O)c(CCC(=O)NCC2CCCO2)c(C)c2c(C)nn(-c3ccc(C)cc3)c21 (configuration not stated)	109	0	6	-9	0	/	/
COc1ccc(C(C)(C)C)cc1NC(=O)C1=CC=CN2CCS(=O)(=O)N=C12	104	/	50*	6	2	2	9
Cc1cc(C)cc(NC(=O)COC(=O)CCCC2=NS(=O)(=O)c3ccccc3N2)c1	93	-2	-3	-5	0	/	/
